Bioassay records: PubChem, National Center for Advancing Translational Sciences (NCATS)
AmpC detergent: blocks E. coli AmpC beta-lactamase in detergent assay; P00811; AmpC hydrolysis of nitrocefin, absorbance 480 nm, 0.01% Triton; Potency, µM (titrated, usually from 114 µM), inactives show at the highest dose activity change, negative = inhibition, most hits filed as inhibitors; 0.041% of 370,000 active;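 note: 0% = no-compound wells and -100% = no-enzyme wells; nearly all actives have a fitted effect of over 25% in size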
Target sequence (P00811 whole entry, looked up): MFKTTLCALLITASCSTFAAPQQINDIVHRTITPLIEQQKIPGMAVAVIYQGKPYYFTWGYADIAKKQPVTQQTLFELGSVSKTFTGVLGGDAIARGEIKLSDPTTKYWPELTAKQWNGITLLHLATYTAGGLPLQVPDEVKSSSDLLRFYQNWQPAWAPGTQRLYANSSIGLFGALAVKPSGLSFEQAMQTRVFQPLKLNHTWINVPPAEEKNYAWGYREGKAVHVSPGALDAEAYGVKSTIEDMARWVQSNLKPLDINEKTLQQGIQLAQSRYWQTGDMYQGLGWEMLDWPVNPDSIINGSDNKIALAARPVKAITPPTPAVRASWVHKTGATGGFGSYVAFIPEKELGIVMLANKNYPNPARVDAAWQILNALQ
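AmpC (5.3 nM in the dispensed reagent) in 20 mM phosphate pH 7.0 with 0.01% (detergent screen) or 0.0001% Triton X-100 was preincubated with compounds for 15 min at room temperature. Nitrocefin was then added from an 800 uM solution, and hydrolysis was followed at 480 nm.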
VACV Venus inh: vaccinia inhibition (Venus reporter) | Vaccinia virus Venus reporter expression, fluorescence | Potency, µM (series often up to 36.5 µM), inactives show at the highest dose activity change, negative = inhibition, hits mostly inhibitors | 0.46% of 330,000 active | AID 720580; calls by dose curve; tested in A549 cells; note: % is set by controls: 0 for no effect and ±100 for the full control effect; nearly all actives have a fitted effect of over 30% in size
AmpC no deterg: blocks E. coli AmpC beta-lactamase in detergent-free assay. P00811. AmpC nitrocefin hydrolysis, absorbance 480 nm, 0.0001% Triton. Potency, µM (top dose mostly 57.1 µM), inactives show top-dose activity change, negative = inhibition, usual class: inhibitors. 0.52% of 330,000 active. AID 485341;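 note: plate controls were no compound for no effect and no enzyme for full effect; nearly all actives have a fitted effect of over 20% in size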
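20 mM phosphate pH 7.0 + 0.01% (detergent screen) or 0.0001% Triton X-100; 5.3 nM AmpC reagent; cpd preinc 15 min RT; nitrocefin (800 uM stock) to start; A480 q20 s × 4 min; Activity was normalised to no-enzyme and no-compound control wells.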
VACV mCherry inh: vaccinia inhibition (mCherry reporter). Vaccinia virus mCherry reporter infection, fluorescence. Potency, µM (highest dose often 36.5 µM), for the others: at the top dose activity change, negative = inhibition, hits mostly inhibitors. 0.63% of 310,000 active; calls by dose curve; tested in A549 cells; note: % is set by controls: 0 for no effect and ±100 for the full control effect; nearly all actives have a fitted effect of over 35% in size
SARS PLpro yeast: blocks SARS-CoV papain-like protease in a yeast assay. S. cerevisiae expressing SARS-CoV PLpro, growth rescue. Potency, µM (highest dose often 32.9 µM), inactives show at the top dose activity, positive = growth rescue, hits mostly activators. 0.19% of 330,000 active. AID 485353; calls by dose curve; note: 0% is about no effect; nearly all actives have a fitted effect of over 55% in size
Numbers without * were called inactive; i = inactive; u = inconclusive; x = not tested or not shown; ! = not confirmed by another sample; [ ] = another dose, or the depositor's remark. Rows were chosen to be rich in hits. Some 1.3% of all compounds tested hit in one or more screens of this group. Unless noted, calls come from the whole dose curve; as a rule, active = well fitted curve in the direction sought with a large enough effect; inconclusive = small, poorly fitted or top-dose-only effect, or another doubt; inactive = no such curve, though single readings can be large; an effect the other way counts as inactive or inconclusive. Potency is the fitted concentration of half-maximal effect.

SMILES	AmpC detergent	VACV Venus inh	AmpC no deterg	VACV mCherry inh	SARS PLpro yeast
Cc1oc(-c2ccc(Cl)cc2)nc1CN1CCC(C(=O)NCCCN2CCN(c3cccc(Cl)c3)CC2)CC1	-7.3%	14.1µM*	x	u	x
COc1ccc(N2CCN(C(=O)NCc3noc4ccccc34)CC2)cc1	-12.6%	-8.4%	x	-2.3%	x
O=C(Cn1nc2c(cc1=O)CCCC2)Nc1ccccc1C(F)(F)F	-2.5%	-9.5%	x	-10.0%	x
Cc1ncc2c(c1CNC(=O)c1ccccc1F)CCN(C(=O)c1csc(-c3cccs3)n1)C2	x	-12.0%	x	-20.8%	x
COc1ccccc1NC(=O)NCCCl	-0.4%	10µM*	-27.4%	10µM*	12.2%
Cc1nc(C)c(-c2csc(Nc3ccc(O)cc3C)n2)s1	-14.0%	u	-12.9%	1.12µM*	3.0%
Cc1ccccc1NC(=O)CSc1n[nH]c(-c2ccccn2)n1	-0.3%	-21.9%	-9.9%	6.31µM*	3.2%
O=C(NCC1Cc2cc(F)cc(-c3cnccn3)c2O1)c1cccc(Cl)c1 (configuration not stated)	x	-1.1%	x	-2.3%	x
CC(C)CCN(Cc1ccco1)C(=O)Cn1ncc2c([nH]c3ccccc32)c1=O	2.1%	-6.5%	x	-8.8%	x
CC(=O)N1CCC[C@H]1C(=O)NCC1Cc2cc(-c3cccc(OC(F)(F)F)c3)ccc2O1 (some centres not stated)	x	-25.2%	x	-0.6%	x
Cc1ccc(S(=O)(=O)N2CCOCC2)cc1NC(=O)c1cc(-c2ccccn2)nc2ccccc12	-4.8%	u	94.8%	11.2µM*	0.8%
Cc1ccc(S(=O)(=O)c2cc(OC(=O)c3ccco3)ccc2OC(=O)c2ccco2)cc1	-20.6%	-24.0%	12.6µM*	-24.2%	3.2%
CCN(CC)C(=O)[C@H]1C[C@H](CC(=O)NCC23CC4CC(CC(C4)C2)C3)C(=O)N2CCc3c([nH]c4ccc(Cl)cc34)[C@]12C	x	10µM*	-13.3%	u	-14.9%
COc1ccc(-n2c(SCC(=O)Nc3ncc(Cl)cc3Cl)nc3ccccc32)cc1	-7.8%	x	-31.9%	x	-1.4%
COc1cccc2c(=O)n(CC(=O)NC3CCCC3)ccc12	u	-11.8%	-7.6%	-8.2%	8.0%
Cc1cc(C)c2cc(CN(CCO)C(=O)NC3CCCCC3)c(=O)[nH]c2c1	1.6%	-19.5%[7.34 µM]	51.9%	i[7.34 µM]	0.7%
CS(=O)(=O)Nc1cccc(NC(=O)C2Cc3c(-c4cccc(F)c4)ccnc3O2)c1 (configuration not stated)	x	10µM*	x	8.91µM*	x
Oc1ccc(Br)cc1CNc1cnc2ccccc2c1	-3.0%	x	17.8µM*	x	-10.3%
COc1ccc(NC(=O)CSc2nc(N)c3cc4c(nc3n2)CCCC4)c(OC)c1	1.5%	-18.1%	-39.4%	-21.0%	3.2%
COc1cc(OC)c(-c2nn3c(-c4n[nH]c5c4CCC5)nnc3s2)cc1OC	x	u	x	7.08µM*!	x
Cc1ccccc1Nc1sc(C(=O)c2ccccc2)c(N)c1C(=O)NCc1ccc(Cl)cc1	-0.1%	u	x	u	x
O=C(/C(=N/N=C/c1ccc(O)c(O)c1O)c1ccccc1)c1ccccc1	19.2%	-27.3%	20µM*	-21.8%	-100.0%
CCc1ccc(N(C(=O)C(F)(F)F)C(C(=O)NC2CCCCC2)c2ccncc2)cc1 (configuration not stated)	0.2%	-1.9%	0.562µM*	-0.4%	-2.2%
O=C(Nc1cc(S(=O)(=O)Nc2ccc(Cl)cc2)ccc1O)c1ccc(S(=O)(=O)N2CCCCCC2)cc1	-6.1%	-26.2%	u	u	2.7%
COC(=O)C1CCCCN1Cc1ccc2c(c1)CN(C(=O)c1csc(-c3cccs3)n1)CCO2 (configuration not stated)	x	0.2%	x	-11.8%	x
SMILES	AmpC detergent	VACV Venus inh	AmpC no deterg	VACV mCherry inh	SARS PLpro yeast
CN=c1sc2c(n1C)C(=O)c1ccccc1C2=O	x	3.98µM*	x	2.82µM*	x
Cc1cc(C)n(-c2cccc(C(=O)NCC3Cc4cc(Cl)cc(-c5cnccn5)c4O3)c2)n1 (configuration not stated)	x	-5.2%	x	-18.5%	x
Cc1ccc(C)c(CSc2nc3ccncc3n2CC(=O)Nc2ccc(C)c(C)c2)c1	u	x	u	x	2.9%
Cc1ccc(NC(=O)c2cc(S(=O)(=O)N3CCCCC3)c[nH]2)cc1C	u	-6.1%	7.08µM*	i	6.6%
C=CC[C@@H](CC(=O)N(CCO)Cc1ccccc1)C(=O)N[C@@H](COC(=O)[C@H](CC=C)CC(=O)OC(C)(C)C)Cc1c[nH]c2ccccc12	x	11.2µM*	106.6%	u	-3.9%
O=C1C(Cl)=C(Nc2ccc3cn[nH]c3c2)C(=O)c2ccccc21	-3.0%	8.91µM*	-38.2%	u	-4.6%
O=C(N/N=C/c1ccccn1)c1ccccc1	-8.5%	5.6%	-9.5%	u	-5.6%
CCCCCCCCCC[n+]1ccc(/C=C/c2c(C)[nH]c3ccccc23)cc1	x	397.9%	x	u	x
O=C(Nc1ccc([N+](=O)[O-])cc1Cl)c1cc(Br)ccc1O	x	0.794µM*	x	3.55µM*	x
CCc1cccc(C)c1NC(=S)NCCc1c(C)[nH]c2ccc(C)cc12	-1.5%	u	-30.1%	17.8µM*	27.7%
C/C(CC(=O)Nc1ccc(Cl)c(C(F)(F)F)c1)=N\NC(=O)c1cccc(O)c1	1.9%	-4.9%	-34.5%	-14.2%	-9.2%
COc1cccc2c(=O)n(CC(=O)Nc3ccc(F)cc3F)ccc12	u	-12.1%	25.1µM*	-11.5%	3.1%
Cn1c(SCC(=O)NNC(=O)c2ccccc2O)nnc1-c1ccccc1	-4.9%	-1.8%	-7.4%	u	u
Oc1c(CNc2ccccc2)cc(COCc2ccccc2)c2cccnc12	u	x	-32.3%	x	4.47µM*!
Cc1oc(-c2cccc(Cl)c2)nc1CN1CCC(C(=O)NCCCN2CCN(c3ccc(F)cc3)CC2)CC1	-5.5%	u	x	-29.8%	x
NC(N)=NN=C(c1ccc(F)cc1)c1ccc(C(F)(F)F)cc1	x	12.6µM*	x	u	x
O=C(CC1S/C(=N/N=C/c2c[nH]c3ccc(OCc4ccccc4)cc23)NC1=O)Nc1ccccc1 (configuration not stated)	u	-16.3%	5.01µM*	i	-18.0%
CN1CCCCCC1C(=O)NCC1Cc2cc(-c3cnccn3)ccc2O1 (configuration not stated)	x	-15.4%	x	i	x
Cc1cccc(C)c1NC(=O)CCCSc1nnc(-c2ccc(Cl)cc2)n1-c1ccccc1	u	u	8.8%	12.6µM*	-11.8%
CC(=O)Nc1ccc(NC2=C(Cl)C(=O)c3ccccc3C2=O)cc1	16.9%	u	-19.9%	u	0.9%
C#CC(=O)N(c1cccc(OC)c1)C(C(=O)NC1CCCC1)c1cccs1 (configuration not stated)	-2.7%	14.1µM*	5.5%	20µM*	-26.8%
COc1ccc2c(c1)CCc1cnc(-n3ncc(C(=O)N4CCN(CCO)CC4)c3C3CC3)nc1-2	x	-6.1%	x	-17.3%	x
O=C(Nc1ccc(Cl)cc1Cl)[C@@H]1CC=C[C@@H]2CCN(C3CCCCC3)C(=O)[C@@H]21	x	-7.4%	x	-1.3%	x
